Source: PubChem BioAssay (NCI)
The panel holds about 83,000 compounds, 20% with a hit somewhere; the sample as a whole holds those more often.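 Compound tested at a single concentration for 48 hours in 96-well plates; a percent growth value below 10 was scored as active.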 A number with no mark means an inactive call. The source made the active and inactive calls.

What was measured:
Assay in all cases: NCI-60 one-dose screen, 48 h (100 = growth as untreated, 0 = no growth, -100 = all killed)
Details in all cases: 10 µM unless noted
[1] = system: NCI-H23 lung
[2] = system: NCI-H226 lung
[3] = system: NCI-H322M lung
[4] = system: HOP-62 NSCLC
[5] = system: NCI-H460 lung
[6] = system: HOP-92 NSCLC
[7] = system: NCI-H522 lung
[8] = system: A549/ATCC NSCLC
[9] = system: 786-0 renal
[10] = system: COLO 205 colon
[11] = system: DU-145 prostate
[12] = system: K-562 leukemia
[13] = system: MALME-3M melanoma
[14] = system: MDA-MB-231 breast
[15] = system: SF-268 CNS
[16] = system: SF-295 CNS
[17] = system: SF-539 CNS
[18] = system: UACC-257 melanoma
[19] = system: M14 melanoma

Row | SMILES | growth [1] | growth [2] | growth [3] | growth [4] | growth [5] | growth [6] | growth [7] | growth [8] [%] | growth [9] | growth [10] | growth [11] | growth [12] | growth [13] | growth [14] | growth [15] | growth [16] | growth [17] | growth [18] | growth [19]
1 | COc1ccc(C(=O)c2cc3c(N)c(C(=O)Nc4cccc(Cl)c4)sc3nc2C)cc1 | 35.1% | 61.9% | 57.2% | 44.9% | 13.1% | 86.9% | -4.67% (active) | 32.3 | 51.6% | -1.48% (active) | 18% | 6.91% (active) | 51.2% | 28.4% | 44.7% | 31.3% | -15.5% (active) | 71.4% | 17.9%
2 | COc1ccc(C(O)c2cc3c(N)c(C(=O)Nc4ccc(Br)cc4)sc3nc2C)cc1 (centres undefined) | 38.1% | 42.4% | 39.4% | 23% | 6.2% (active) | 44.1% | 6.85% (active) | 24.3 | 50.3% | 11.3% | -4.27% (active) | 3.49% (active) | 24.8% | 54.1% | 45.4% | 21.6% | 27.2% | 32.3% | 3.91% (active)
3 | Cc1nc2sc(C(=O)Nc3cccc(Br)c3)c(N)c2cc1C(=O)c1ccc(C(F)(F)F)cc1 | 75.1% | 92% | 65.7% | 60.6% | 63.7% | 80% | 84.7% | 74.7 | 86.4% | 86.7% | 69.3% | 84.2% | 81% | 63.8% | 79.4% | 67.7% | 56.5% | 95.2% | 69.2%
4 | O=S(=O)(NCCCNc1nccc(-c2c(-c3ccc(F)c(O)c3)nc3sccn23)n1)c1ccc(F)cc1 | 2.45% (active) | 11% | 5.97% (active) | 19.9% | 6.31% (active) | 6.16% (active) | -9.08% (active) | 10.2 | 14.1% | 11.5% | 11.5% | 3.41% (active) | -14.7% (active) | -23.1% (active) | 9.56% (active) | -12.1% (active) | 18.5% | -10% (active) | 6.75% (active)
5 | Clc1ccc(C2CC(c3cccc(Nc4ccncc4)c3)=NN2c2ccccc2)cc1 (centres undefined) | 84.3% | 93.1% | 69.7% | 0.979% (active) | -70.5% (active) | 55.8% | -39.1% (active) | 27.3 | -94.3% (active) | -63.6% (active) | 56.7% | 0.432% (active) | -72% (active) | 75.2% | 82.1% | 70% | 71.5% | 34.5% | -80.6% (active)
6 | O=C(Nc1ccc(Cl)cc1)Nc1ccc(Cl)c(Cl)c1 | -54.2% (active) | 16.3% | 23.7% | 40.8% | -9.05% (active) | 4.68% (active) | 0.643% (active) | 12.6 | 39.1% | -2.8% (active) | 10.7% | 4.12% (active) | -1.33% (active) | 37.6% | 36.1% | -50.7% (active) | -19.2% (active) | 43% | 22.8%
7 | COc1ccc(-c2nc3sccn3c2/C=C/C(=O)c2cc(OC)c(OC)c(OC)c2)cc1 | 59.9% | 87.4% | 69.4% | 79.1% | 47% | -1.77% (active) | 5.02% (active) | 60.4 | 78.3% | 79.2% | 75.7% | 44.2% | 53.3% | 52.8% | 67.4% | 54.6% | 53% | 69.1% | 63.6%
8 | CC(=O)O[C@H]1CC[C@@]2(C)[C@@H](CC[C@@H]3[C@@H]2CC[C@@]2(C)[C@H]3CC[C@]2(O)C(C)=O)C1 | 101% | 89.8% | 91.9% | 95.3% | 105% | 101% | 96.8% | 92.1 | 98.1% | 107% | 115% | 100% | 99.5% | 100% | 106% | 94.4% | 100% | 109% | 99.3%
9 | COc1ccc(C(=O)c2cc3c(N)c(C(=O)Nc4ccc(Cl)cc4)sc3nc2C)cc1 | 89.7% | 57.1% | 87.1% | 37.5% | 68.4% | 78.2% | 43.8% | 77.1 | 81.6% | 85.8% | 90.1% | 31.1% | 58.7% | 81.2% | 56.4% | 89.3% | 71.9% | 77.3% | 61.5%
10 | Cc1ccc(-c2c(Br)c(OC(=O)CO[C@@H]3C[C@H](C)CC[C@H]3C(C)C)c(-c3ccc(C)cc3C)c(Br)c2OC(=O)CO[C@H]2C[C@@H](C)CC[C@@H]2C(C)C)c(C)c1 | 98.6% | 56.2% | 103% | 94.5% | 105% | 93.6% | 79.4% | 88.9 | 96.8% | 95.3% | 106% | 110% | 106% | 96.1% | 100% | 96.2% | 101% | 98.8% | 91.5%
11 | COc1cccc2cc(-c3cc4ccccc4[nH]3)/c(=N/C(=S)Nc3ccc(C)cc3)oc12 | 67.9% | 55.1% | 80.1% | 22% | 51.1% | -6.31% (active) | 84.8% | 79.9 | 59% | 99.4% | 66.4% | 80.4% | 66.6% | 39.4% | 72.3% | 79.5% | 45.7% | 103% | 95%
12 | CN1CCN(c2ccc(NC3=C(Cl)C(=O)c4ncccc4C3=O)cc2C#N)CC1 | 51% | 94% | 103% | 103% | 94.8% | -61.4% (active) | -56.9% (active) | 110 | 85.5% | 57.6% | 86.9% | 2.83% (active) | -69.4% (active) | -4.9% (active) | 85.3% | 115% | 91.6% | -46.5% (active) | 54%
13 | O=C(NCCc1ccccn1)OCc1nc2nc(Cl)nc(N3CCOCC3)c2[nH]1 | 37.6% | -53.2% (active) | 43.9% | 27.3% | 3.35% (active) | 22.4% | -34.4% (active) | 43.5 | 13.9% | 17.2% | 12% | 0.32% (active) | 67.8% | 28.5% | 24.3% | 91.4% | -13.4% (active) | 30.6% | 4.12% (active)
14 | COc1ccccc1/C=C1\Oc2cc(OCCCN3CCCC3)ccc2C1=O | 83% | 98.7% | 96.5% | 88.5% | 95.9% | 63.1% | 104% | 99.9 | 94% | 96.4% | 98% | 4.95% (active) | 96.5% | 86.5% | 90.3% | 99.2% | 76.4% | 109% | 100%
15 | COc1ccc(Cn2nc(-c3ccccc3)c3c2CCc2cnoc2-3)cc1 | 60.3% | 105% | 101% | 83.5% | 80.5% | 61.1% | 70.3% | 69.4 | 79.4% | 88.6% | 96.9% | 36.3% | 109% | 55.6% | 81% | 59.5% | 85.4% | 90.9% | 89.2%
16 | CC(=O)OCC(=O)[C@@]1(O)CC[C@H]2[C@@H]3CC(=C(Br)Br)C4=CC(=O)CC[C@]4(C)[C@H]3C(=O)C[C@@]21C | 88.6% | 92.1% | 88.5% | 71.9% | 103% | 87.3% | 66.6% | 65.1 | 85.1% | 99.5% | 107% | 102% | 98.3% | 86% | 89.8% | 76.7% | 98.4% | 67.6% | 82.3%
